# CHX counter: affects cycloheximide protein synthesis inhibition readout, counter-screen. cell reporter, cycloheximide protein synthesis inhibition counterscreen. max response, %. 300,000 compounds, 12% hits; in the data active = max response mostly above about 13%, no sharp cut-off; inactive = mostly below about 14%; note: read at 38.3 µM for the half of the compounds with a filed dose; 0% is about no effect
# HCV inh: inhibitors of hepatitis C virus infection; Huh7.5.1 HCVcc-Cre infection, luciferase reporter, 44 h; Potency, µM (series often up to 41.8 µM), for the others: at the top dose activity change, negative = inhibition, usual class: inhibitors; 340,000 compounds, 3.4% hits; AID 651820; note: potency is the fitted concentration of half-maximal effect; % is set by controls: 0 for no effect and ±100 for the full control effect
#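 Infectious HCV cell culture screen: compound-treated cells (1,000/well, pre-plated 4 h) are infected with HCVcc-Cre at roughly 0.5 moi and grown 44 h. Infection is quantified by luciferase signal after 15 min substrate incubation at room temperature.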
# HCMV antiviral: blocks human cytomegalovirus replication; 410,000 compounds, 4.5% hits; HFF cells, HCMV-luciferase reporter, 72 h; active compounds read low; activity change, negative = inhibition, % at 57.5 µM; AID 1259415; in the data active = activity change below about -60%; inconclusive = no clear call, values can overlap the other calls; inactive = above about -39%; note: % is set by controls: 0 for no effect and ±100 for the full control effect
#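 Screen run at 2 compound doses on HFFs infected with reporter HCMV, MOI 1 PFU/cell. Luciferase activity from cell lysates at 72 h post infection gave inhibition relative to buffer-only and Salinomycin wells.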
# Shiga toxin inh: blocks Shiga toxin action in Vero cells; Vero cells, Shiga toxin protein synthesis inhibition reporter; inhibition, % at 38.7 µM; 290,000 compounds, 9.2% hits; in the data active = inhibition mostly above about 28%, no sharp cut-off; inactive = mostly below about 43%; note: 0% is about no effect
# Pf growth 96h: P. falciparum growth inhibition at 96 hour, primary screen for plastid delayed-death inhibitors; P. falciparum luciferase reporter growth, 96 h; Potency, µM (doses to about 28.7 µM), for the others: at the highest dose activity change, negative = inhibition, usual class: inhibitors; 320,000 compounds, 6.9% hits; AID 504834; note: potency is the fitted concentration of half-maximal effect; % is set by controls: 0 for no effect and ±100 for the full control effect
#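 Two parasite generations (96 h, 37 C, 5% CO2) of compound exposure in infected erythrocytes (0.05% parasitemia, 2% hematocrit). Luciferase-reporter P. falciparum; decreased luminescence indicates inhibited growth, aimed at apicoplast-acting delayed death.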
# Pf growth 48h: P. falciparum growth inhibition at 48 hours (one generation). P. falciparum luciferase growth in erythrocytes, 48 h. Potency, µM (doses to about 28.7 µM), without a hit: at the highest dose activity change, negative = inhibition, usual class: inhibitors. 310,000 compounds, 5.9% hits. AID 504832; note: potency is the fitted concentration of half-maximal effect; % is set by controls: 0 for no effect and ±100 for the full control effect
#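 Erythrocytes infected with P. falciparum carrying an integrated firefly luciferase reporter (2% hematocrit, 0.1% parasitemia final) were exposed to compounds in RPMI 1640 with 0.5% Albumax at 37 C, 5% CO2. Growth inhibition was scored as reduced luminescence.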
# Active calls of the source: *; ? = inconclusive; · = not tested or not shown; [ ] = remark or other dose. An excerpt weighted towards active compounds, which were near 21% of everything screened. Unless noted, calls come from the whole dose curve; as a rule, active = well fitted inhibition curve with a large enough effect; inconclusive = small, poorly fitted or top-dose-only effect, or another doubt; inactive = no such curve, though single readings can be large or run the other way.
SMILES,CHX counter,HCV inh,HCMV antiviral,Shiga toxin inh,Pf growth 96h,Pf growth 48h
COc1cc(C)ccc1OCCSc1nc(-c2cccc(C)c2)nc2cc(=O)[nH]n12,·,·,10,·,·,·
CCc1ccc(OCc2nc(-c3ccccn3)no2)c(Br)c1,29*,?,24,24,4%,89%
COc1ccc(CNc2nc(NCc3ccc(OC)cc3)c3ncn(C(C)C)c3n2)cc1,-3,·,·,-6,·,·
COC(=O)c1cnn(-c2ccc(F)cc2F)c1/C=N/NC(N)=S,1,10µM*,-11,24,-2%,-8%
Cc1cccc(NC(=O)c2cccc(OC(=S)N3CCOCC3)c2)c1,-3,?,-29,31,12%,?
CCOc1ccc2nc(N/C(N)=N/C(=S)Nc3ccc(OC)cc3)nc(C)c2c1,-4,?,-8,-3,?,4.1µM*
CCC(=O)N1CCc2cc(Br)cc(S(=O)(=O)CCC(=O)NCCOC)c21,-3,22%,-84*,-13,·,·
COCCCNC(=O)c1ccccc1N(Cc1ccccc1)S(=O)(=O)c1ccccc1,-4,5%,-3,-13,?,?
CC(C)Oc1ccc(S(=O)(=O)N2CCOCC2)cc1NC(=O)Cc1cccs1,·,-15%,-16,·,?,13µM*
COc1ccc(NC(=O)CN2CCN(CC(=O)Nc3ccccc3Cl)CC2)c(OC)c1,-3,-30%,-28,-7,15µM*,·
COc1ccc2nc3n(c(=O)c2c1)-c1ncccc1C(=O)NC3CC(C)C (stereo unspecified),·,·,-13,·,·,·
Cc1ccccc1Cn1ccc(NC(=O)c2cc3nc(-c4ccco4)cc(C(F)(F)F)n3n2)n1,-2,?,67,29,36%,-64%
CCOC(=O)CSc1nc2ccc(N3CCOCC3)cc2c(=O)n1Cc1ccccc1,18*,2.8µM*,-6,51,?,·
COc1ccc(CCNC(=O)CCC(=O)Nc2ccccc2[N+](=O)[O-])cc1OC,-1,15%,18,-6,-16%,-1%
O=C(c1ccco1)N1CCN(C2CN(Cc3ccc([N+](=O)[O-])cc3)S(=O)(=O)C2)CC1 (stereo unspecified),·,·,0,·,·,·
Nc1ccc(-c2nc3c(Cl)cc(N)cc3[nH]2)cc1,-8,?,?,-20,9.3µM*,?
COCc1cccc(NC(=O)CCc2ccccc2)c1,18*,5%,14,49*,-13%,50%
COc1cc(/C=C/C(=O)/C=C(O)/C=C/c2ccc(O)c(OC)c2)ccc1O,·,?,-67*,·,?,?
NC(N)=NC(N)=Nc1cccc(Cl)c1,-4,5%,-14,-6,10µM*,?
O=C(N/N=C/c1ccncc1)c1ccc(NS(=O)(=O)c2cccs2)cc1,9,21%,-19,25,32%[5.75 µM],7%
CCCn1c(=O)c2ccccc2n2c(SCCOc3ccc(OC)cc3)nnc12,-1,-18%,18,14,3%,?
C=C1CCN(C(CC(C)C)C(=O)NCc2ccc(Cl)c(Cl)c2)S(=O)(=O)c2ccccc21 (stereo unspecified),-2,·,·,-9,·,·
CC(=O)c1cccc(NC(=S)Nc2ccn(Cc3cccc4ccccc34)n2)c1,9,11µM*,?,7,?,?
COCCn1c(SCC(=O)/C=C2\N(C)c3ccccc3C2(C)C)nnc1-c1ccncc1,-3,?,-75*,-5,?,-20%
CC1CCCCN1S(=O)(=O)c1ccc(NC(=O)c2ccco2)cc1 (stereo unspecified),-2,3%,34,-9,13µM*,·
SMILES,CHX counter,HCV inh,HCMV antiviral,Shiga toxin inh,Pf growth 96h,Pf growth 48h
Cc1cccn2c(=O)nc(SCC(=O)NCc3ccccc3)nc12,·,-2%,-11,·,-9%,2%
Cc1nc(N)nc(COc2ccccc2)n1,37*,2%,11,46*,108%,43%
Cc1cccnc1Nc1nc(-c2ccc(O)cc2)cs1,50*,10µM*,63,157*,·,154%
O=C(Cc1nnc(NC(=O)c2ccccc2)s1)N/N=C/c1ccco1,-1,22%,76,-16,17%,29%
C/C=C/Cn1c(N(C)Cc2ccccc2)nc2c1c(=O)[nH]c(=O)n2C,1,-19%,22,-12,8.3µM*,?
N=c1c(C(=O)NCCN2CCOCC2)cc2c(=O)n3ccccc3nc2n1Cc1ccc(F)cc1,7,?,-27,-3,10µM*,9.3µM*
O=C1C2(c3ccccc3)CN(CCO)CC1(c1ccccc1)CN(CCO)C2,-2,18%,23,-9,39%,·
Cc1nc(-c2ccc(Cl)cc2)sc1CCNC(=O)c1ccco1,·,·,68,·,·,·
Fc1ccc(Cn2c(-c3cccc(Br)c3)nc3ccccc32)cc1,·,·,-21,·,·,·
CC(C)(C)c1ccc(OCCOc2ccc(C(C)(C)C)cc2NC=O)c(NC=O)c1,5,10µM*,?,-4,2.6µM*,10µM*
Cc1ccccc1-c1ccc(/C=C2/SC(N3CCOCC3)=NC2=O)o1,-2,?,-17,13,?,10µM*
COc1ccc(NC(=O)CN(c2cc(C)cc(C)c2)S(=O)(=O)c2c(C)noc2C)cc1OC,0,-5%,72,-8,12µM*,?
Nc1cc2c(cc1Cl)-c1ccccc1C2,·,?,42,·,·,·
O=S(=O)(NCCc1csc2nc(-c3ccc(F)cc3)nn12)c1ccc(Oc2ccccc2)cc1,·,·,8,·,·,·
CCc1ccc(NC(=O)NCCN2CCN(c3ccc(OC)cc3)CC2)cc1,-4,-11%,28,-9,13µM*,-1%[0.00184 µM]
CN1/C(=C\C=C(C#N)C#N)C(C)(C)c2ccccc21,6,5%,-3,-4,?,11%
CC1(C)CCC(=O)N2CC[C@H]3C[C@H](OC(=O)Nc4ccccc4)C[C@@H]1[C@H]32,36*,-5%,45,39*,50%,130%
O=C(Cc1ccc(Br)cc1)Nc1cccc(-c2cn3c(n2)SCC3)c1,13,?,-71*,7,?,?
CCOc1ccc(CCNC(=O)c2cnc3sc(N4CCOCC4)nn3c2=O)cc1,·,·,-12,·,·,·
CCOc1cc(NC(=O)c2ccccn2)c(OCC)cc1NC(=O)c1cccc(C)c1,-9,?,?,-8,12µM*,-20%[1.15 µM]
O=C(c1ccccc1)c1cc2cc(Cl)ccc2[nH]1,32*,0%,-10,40*,38%,106%
Cc1scc(C(=O)N/N=C/c2ccsc2)c1C,84*,11%,68,52*,117%,196%
CN(C)S(=O)(=O)c1cccc(C(=O)Nc2ccccc2)c1,15,-28%,15,42,20%,31%
Nc1nnc(SCC(=O)Nc2ccccc2C(F)(F)F)s1,·,·,-2,·,·,·
C=CCNC(=S)N1CCC(C(=O)c2ccc(F)cc2)CC1,1,-8%,-11,3,-2%,-28%
COc1ccc(N(C)S(=O)(=O)c2cccc(C(=O)NCc3ccc(C)cc3)c2)cc1,·,?,-18,·,5.9µM*,-11%
CCOc1c([N+](=O)[O-])cc2c(C)c(C(=O)N3CCN(C)CC3)oc2c1OCC,-5,-10%,?,-13,-10%,-17%
CC[C@]12c3[nH]c4ccc(OC)cc4c3CCN1C(=O)C(CC(=O)NC/C=C(\C)CCC=C(C)C)C[C@@H]2C(=O)N1CCN(C(=O)C2CC2)CC1 (stereo partly specified),·,?,0,·,·,·

# Screens (PubChem)
